We go through 30 molecules from PubChem BioAssay (NCI).

Each structure is given as a SMILES string. This is part of a sample that, as a whole, favours compounds with a hit. Of some 83,000 tested, about 20% had one in any assay.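 Compound tested at a single concentration for 48 hours in 96-well plates; a percent growth value below 10 was scored as active.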 Values without a mark were called inactive. The source made the active and inactive calls.

Common to all, as to assay: NCI-60 one-dose screen, 48 h (100 = growth as untreated, 0 = no growth, -100 = all killed)
The subject of assay [1] is NCI-H322M lung. The following applies: 10 µM unless noted.
Assay [2] deals with HOP-62 NSCLC. The following applies: 10 µM unless noted.
The test system of assay [3] is NCI-H460 lung. The following applies: 10 µM unless noted.
In assay [4] the test system is HOP-92 NSCLC. The following applies: 10 µM unless noted.
Assay [5] has as its system NCI-H522 lung. The following applies: 10 µM.
For assay [6], the system named is A549/ATCC NSCLC. To be noted: 10 µM unless noted.
In assay [7] the test system is 786-0 renal. The following applies: 10 µM unless noted.
Assay [8] deals with COLO 205 colon. To be noted: 10 µM unless noted.

With `O=c1oc2ccccc2cc1-c1csc(N=Nc2c(O)[nH]c3ccc(Cl)cc23)n1`, the growth in assay [1] is 105%; in assay [2] it was 117%; in assay [3], 99.9%; in assay [4], 114%; in assay [5], 98.4%; in assay [6], 89.6%. Also, the growth in assay [7] is 105%.

For `N#CC1=C(N)Oc2cc(N)ccc2C1c1ccc(F)cc1` (stereo not given), the growth was 82.6% in assay [1]; 69.6% in assay [2]; 100% in assay [3]; 54.1% in assay [5]; 74.2% in assay [6]; 86.6% in assay [7]. Besides, the growth in assay [8] was 82.9%.

Take `CCCCCn1c(=N)n(CC(O)COc2cccc(C)c2)c2ccccc21` (stereo not given): the growth in assay [1] is 14%; in assay [2], 17.9%; in assay [3] it was 0.388% (active); in assay [4], -10.9% (active); in assay [6], 7.6% (active); in assay [7], 32.6%. In addition, the growth in assay [8] was 87.2%.

Take `COc1ccc(-c2nc3sc(C)nn3c2-c2nc3cc(C)c(C)cc3[nH]2)cc1`: the growth was 99.4% in assay [1]; 91.8% in assay [2]; 99.9% in assay [3]; 87.9% in assay [4]; 96.3% in assay [6]; 98.4% in assay [7]. The growth in assay [8] is 115%.

`C=C1CC[C@@H]2[C@@](C)(CCC[C@]2(C)C(=O)O)[C@@H]1CC[C@H](CO)CCO`: the growth is 101% in assay [1]; 100% in assay [2]; 113% in assay [3]; 90% in assay [4]; 85.6% in assay [5]; 102% in assay [6]. Besides, in assay [7], the growth was 99.3%.

Consider `Cc1c(C(=O)Nc2nc(-c3ccccc3)cs2)nnn1-c1cccc2ccccc12`, for which the growth in assay [1] is 84.6% [50 µM]; in assay [2], 87.9% [50 µM]; in assay [3], 56.4% [50 µM]; in assay [4], 70.7% [50 µM]; in assay [6], 43.9% [50 µM]; in assay [7], 79.8% [50 µM]. Also, the growth in assay [8] is 69.1% [50 µM].

On to `Cc1ccc(C2SCC(=O)N2NC(=O)c2[nH]c3ccc(F)cc3c2-c2ccccc2)cc1` (stereo not given), for which the growth in assay [1] was 111%; in assay [2], 109%; in assay [3], 92.2%; in assay [5], 67.8%; in assay [6] it was 74.1%; in assay [7], 105%. In assay [8], the growth is 104%.

For the molecule `COc1ccc(OC2=C(C#N)C(=N)N3c4ccccc4Sc4ccccc4C3N2)cc1` (stereo not given), the growth is 97.5% in assay [1]; 79.9% in assay [2]; 97.8% in assay [5]; 104% in assay [6]; 105% in assay [7]; 103% in assay [8].

Consider `Cc1cccc2c(=O)c3c(sc12)c(NCCCN)nc1ccccc13`, for which the growth in assay [1] is 43.2%; in assay [2], 9.12% (active); in assay [3], -52.7% (active); in assay [4], 31.5%; in assay [5], 13.2%; in assay [6], 14.5%. Moreover, the growth in assay [7] is 52.9%.

On to `O=C(N/N=C/c1ccc(F)cc1)c1[nH]c2ccc(I)cc2c1-c1ccccc1`, for which the growth is 34% in assay [1]; 38% in assay [2]; 22.5% in assay [4]; 4.71% (active) in assay [5]; 32.4% in assay [6]; 28.3% in assay [7]. Also, the growth in assay [8] is -40.1% (active).

As to `O=C(c1ccccc1)C(Br)C(Br)c1cccc([N+](=O)[O-])c1` (stereo not given), the growth in assay [1] was 101%; in assay [3], 90.2%; in assay [4], 65.1%; in assay [5], -68.8% (active); in assay [6], 92.7%; in assay [7], 90.1%. In addition, the growth in assay [8] was -95% (active).

In the case of `COc1ncnc2c1ncn2C/C(Br)=C(\Br)CCl`, the growth in assay [1] is 78.9%; in assay [2] it was 15.6%; in assay [3], -40.7% (active); in assay [5], -72.1% (active); in assay [6], 9.47% (active); in assay [7], 7.78% (active). For the same molecule, the growth in assay [8] was -82.6% (active).

On to `COc1cc(C2CC(=O)Nc3c2ccc2ccccc32)cc(Br)c1OC` (stereo not given), for which the growth in assay [1] was 33.1%; in assay [2], 24.9%; in assay [3] it was 3.08% (active); in assay [5], -42.7% (active); in assay [6] it was 18.6%; in assay [7] it was 30.6%. Besides, the growth in assay [8] is -57.5% (active).

With `COc1cc(-c2ccc3cc(OC)c(OC)c(OC)c3c2)cc(OC)c1OC`, the growth is 78.7% in assay [1]; 61.3% in assay [2]; 34% in assay [5]; 50.8% in assay [6]; 84% in assay [7]; 54.7% in assay [8].

In the case of `O=C1CN2CCC1C/C2=C\c1ccnc2c(Cl)cccc12` (stereo not given), the growth in assay [1] is 102%; in assay [2], 82%; in assay [3], 116%; in assay [5], 88.9%; in assay [6], 107%; in assay [7], 103%. For the same molecule, in assay [8], the growth was 98%.

On to `Cc1ccc(S(=O)(=O)N2CCc3ccc(O)c4c3C2Cc2cc(Cl)ccc2-4)cc1` (stereo not given), for which the growth was 78.3% in assay [1]; 69.2% in assay [2]; 33.6% in assay [3]; 62.8% in assay [4]; 18.4% in assay [5]; 53.9% in assay [6]. In addition, the growth in assay [7] is 88.2%.

As for `Brc1ccccc1Nc1ccc2nnc(-c3ccncc3)n2n1`, the growth in assay [1] is 95.6%; in assay [2] it was 95.1%; in assay [3], 104%; in assay [5] it was -71.2% (active); in assay [6], 101%; in assay [7], 101%. In addition, the growth in assay [8] is 103%.

For `COCCOC1=C(Cl)C(=O)c2ccccc2C1=O`, the growth in assay [1] is 95.6%; in assay [2], 45.5%; in assay [3], 14.3%; in assay [4] it was -17.3% (active); in assay [6], 21.6%; in assay [7], 81.8%. For the same molecule, in assay [8], the growth was 35.4%.

In the case of `O=C1OCC2=C1C(c1ccc3c(c1)OCO3)CC(=O)N2c1cccc(Cl)c1` (stereo not given), the growth is 94.1% in assay [1]; 103% in assay [2]; 108% in assay [3]; 92.9% in assay [5]; 94.6% in assay [6]; 110% in assay [7]. In assay [8], the growth was 105%.

For `COc1ccc(OC)c(/C=C2\Oc3cc(O)ccc3C2=O)c1`, the growth in assay [1] was 92.6%; in assay [2] it was 101%; in assay [3], 91.6%; in assay [4], 98.2%; in assay [5], 77.6%; in assay [6], 98.8%. In addition, the growth in assay [7] was 89.5%.

Take `CC1(C)CC(=O)C2=C(C1)Nc1cc3c(cc1C2c1ccc(F)cc1)OCO3` (stereo not given): the growth is 94.8% in assay [1]; 95.6% in assay [2]; 103% in assay [3]; 80.9% in assay [5]; 94.5% in assay [6]; 109% in assay [7]. Besides, the growth in assay [8] is 117%.

Turning to `CCN(CC)c1ccc(/C=C(\C#N)c2cc3ccccc3[nH]2)cc1`, the growth in assay [1] was 88.7%; in assay [2], 77.7%; in assay [3], 24.4%; in assay [4], 97%; in assay [6], 39.4%; in assay [7] it was 80%. In assay [8], the growth is 45.3%.

For the molecule `O=C1/C(=C/c2ccc(Oc3ccccc3)cc2)N=C(c2ccccc2)N1CCc1cccs1`, the growth in assay [1] is 93.6%; in assay [2], 104%; in assay [3], 70.1%; in assay [5], 46.8%; in assay [6], 91.3%; in assay [7], 84.5%. In addition, in assay [8], the growth is 107%.

Regarding `N#C/C(=C\c1ccc[nH]1)c1cc2ccccc2[nH]1`, the growth in assay [1] is 87.5%; in assay [2], 85.1%; in assay [4], 76.9%; in assay [6] it was 54.2%; in assay [7] it was 93.4%; in assay [8] it was 88.6%.

Regarding `C=C[C@H]1C[C@@H]2C[C@@H]3[C@H]4C/C=C\C(=O)NCCCC5NC(=O)C(=C(O)/C=C/[C@@H]4CC(=O)[C@H]3[C@@H]2[C@H]1C)C5=O` (stereo not given in full), the growth in assay [2] is -82.3% (active); in assay [3] it was -69.4% (active); in assay [4] it was -85.7% (active); in assay [5], 46.4%; in assay [6], -91% (active); in assay [8], -82.9% (active).

For the molecule `COc1ccc(-c2[nH]ncc2Nc2cc(OC)c(OC)c(OC)c2)cc1`, the growth was 48.7% in assay [1]; 51.7% in assay [2]; 14.1% in assay [3]; 65.8% in assay [4]; 12.7% in assay [5]; 61.2% in assay [6]. Moreover, the figures for the growth in assay [7] and in assay [8] were 44.1% and -11.9% (active), respectively.

Consider `COc1ccc(/C=N\N2CCOCC2)cc1OC1CCCC1`, for which the growth in assay [1] was 107%; in assay [2], 97%; in assay [4], 93.1%; in assay [5], 95.6%; in assay [6], 99.8%; in assay [7], 93.6%.

For the molecule `CN([N-]C(=O)CC(=O)[N-]N(C)C(=S)c1ccccc1)C(=S)c1ccccc1.[Cu+2]`, the growth in assay [1] was -95.8% (active); in assay [2] it was -98.6% (active); in assay [3] it was -35.4% (active); in assay [5], -93.4% (active); in assay [6], -54.9% (active); in assay [7] it was -72% (active). In assay [8], the growth is -83.4% (active).

For `CN1CCN(C)c2cncc(Br)c2C1=O`, the growth in assay [2] is 110%; in assay [3] it was 105%; in assay [4] it was 91.8%; in assay [5], 93.5%; in assay [6] it was 104%; in assay [8], 108%.

As for `Cc1nc(-c2ccccc2)cc2c(O)c(C(=O)N/N=C/Cc3ccccc3)[nH]c(=O)c12`, the growth in assay [1] is 107%; in assay [2], 104%; in assay [3], 102%; in assay [5], 91.1%; in assay [6] it was 105%; in assay [7], 103%. Also, the growth in assay [8] was 111%.
